We go through 36 compounds from PubChem BioAssay (EPA / NIEHS).

The structures appear in SMILES notation. Records with an inconclusive call do not appear. Calls of active or inactive are those of the source. How the source made its calls: active means hit-call score of the fitted dose curve at least 0.9, where 1 is the maximum; inconclusive means response in the unintended direction; inactive means score below 0.9.

Sequence of zebrafish Estrogen Receptor (ESR1), esr1 (gene 259252) (P57717 whole entry, looked up, the tested form may be a part): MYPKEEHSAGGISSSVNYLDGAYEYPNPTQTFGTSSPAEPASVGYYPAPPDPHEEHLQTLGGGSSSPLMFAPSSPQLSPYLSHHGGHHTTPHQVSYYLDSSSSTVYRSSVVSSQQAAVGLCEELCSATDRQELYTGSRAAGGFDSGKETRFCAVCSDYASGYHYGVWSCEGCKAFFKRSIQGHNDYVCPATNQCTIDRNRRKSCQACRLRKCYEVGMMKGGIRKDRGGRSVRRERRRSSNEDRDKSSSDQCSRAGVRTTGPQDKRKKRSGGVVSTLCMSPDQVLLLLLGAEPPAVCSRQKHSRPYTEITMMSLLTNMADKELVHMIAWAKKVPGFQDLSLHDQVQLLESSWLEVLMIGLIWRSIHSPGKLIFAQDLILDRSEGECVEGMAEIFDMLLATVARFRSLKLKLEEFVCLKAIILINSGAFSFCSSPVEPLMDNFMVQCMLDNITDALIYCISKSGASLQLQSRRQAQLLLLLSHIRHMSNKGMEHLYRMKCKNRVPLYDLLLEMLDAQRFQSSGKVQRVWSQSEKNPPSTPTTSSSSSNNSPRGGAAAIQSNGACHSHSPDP

In the first test the target is zebrafish Estrogen Receptor (ESR1), esr1 (gene 259252) (UniProt P57717). The experiment in a line: ATG_zfER1_XSP1: Attagene TRANS-FACTORIAL Multi-Species (XSP1) HepG2 Assay for zebrafish Estrogen Receptor (ESR1) (AID 2283772). The method, boiled down:
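Trans-activation readout: transfected zebrafish ER-Gal4 drives a UAS reporter in human HepG2 liver cells. After 24 h compound exposure (medium containing 3 nM 6-alpha-fluorotestosterone), induced reporter transcripts were quantified by RT-PCR with capillary electrophoresis, relative to DMSO.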
As to `Cc1c(COC(=O)[C@@H]2[C@H](/C=C(\Cl)C(F)(F)F)C2(C)C)cccc1-c1ccccc1`, the result was inactive. `CCN(CC)C(=O)C(C)Oc1cccc2ccccc12` (stereo not given): the compound was called inactive.

As to `CC1(C)CCC(=Cc2ccc(Cl)cc2)C1(O)Cn1cncn1` (stereo not given), the outcome was inactive.

For `CSC(=O)c1c(C(F)F)nc(C(F)(F)F)c(C(=O)SC)c1CC(C)C`, the compound was called inactive. Still for that read-out and setting: in the case of `CC(C)NC(=O)N1CC(=O)N(c2cc(Cl)cc(Cl)c2)C1=O` it was “inactive”. On the same count and under the same terms, in the case of `CC1(C)C(C=C(Cl)Cl)C1C(=O)OC(C#N)c1cccc(Oc2ccccc2)c1` (stereo not given) it was “inactive”; in that of `COP(=S)(OC)Oc1ccc([N+](=O)[O-])c(C)c1`, “inactive”.

Another test deals with zebrafish Estrogen Receptor (ESR2B), gene 317733. Nature of the test: ATG_zfER2b_XSP1: Attagene TRANS-FACTORIAL Multi-Species (XSP1) HepG2 Assay for zebrafish Estrogen Receptor (ESR2B) (AID 2283773). The method, boiled down: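 HepG2 cells transiently transfected with multiple GAL4-UAS reporter units expressing chimeric zebrafish ER2b-Gal4; 24 h chemical exposure with 3 nM 6-alpha-fluorotestosterone present. Reporter mRNA measured by RT-PCR and capillary electrophoresis; gain of signal fitted versus DMSO.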
Take `Cc1c(COC(=O)[C@@H]2[C@H](/C=C(\Cl)C(F)(F)F)C2(C)C)cccc1-c1ccccc1`: the AC50 is 69.1 µM (active). `CCN(CC)C(=O)C(C)Oc1cccc2ccccc12` (stereo not given): the AC50 was 27.1 µM (active). Still for that read-out and setting: next, `CSC(=O)c1c(C(F)F)nc(C(F)(F)F)c(C(=O)SC)c1CC(C)C`: 32.3 µM (active). Regarding `CC(C)NC(=O)N1CC(=O)N(c2cc(Cl)cc(Cl)c2)C1=O`, the AC50 was 100 µM (active). As for `CC1(C)C(C=C(Cl)Cl)C1C(=O)OC(C#N)c1cccc(Oc2ccccc2)c1` (stereo not given), the concentration at half-maximal activity (AC50) was 72.5 µM (active).

`COP(=S)(OC)Oc1ccc([N+](=O)[O-])c(C)c1`: the half-maximal activity concentration (AC50) was 74.4 µM (active).

Another test has as its system frog Estrogen Receptor (ESR2), gene 100174814. Nature of the test: ATG_frER2_XSP1: Attagene TRANS-FACTORIAL Multi-Species (XSP1) HepG2 Assay for frog Estrogen Receptor (ESR2) (AID 2283774). The essentials: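 HepG2 cells transiently transfected with GAL4-UAS multiplexed reporter units expressing chimeric NR-Gal4 proteins; reporter mRNA measured 24 h after dosing by RT-PCR, FAM labeling, HpaI digestion and capillary electrophoresis. Gain-of-signal relative to DMSO; 3 nM 6-alpha-fluorotestosterone present.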
As for `Cc1c(COC(=O)[C@@H]2[C@H](/C=C(\Cl)C(F)(F)F)C2(C)C)cccc1-c1ccccc1`, the half-maximal activity concentration (AC50) is 100 µM (active). Same read-out and setting: next, `CCN(CC)C(=O)C(C)Oc1cccc2ccccc12` (stereo not given): 27.4 µM (active); `CC1(C)CCC(=Cc2ccc(Cl)cc2)C1(O)Cn1cncn1` (stereo not given): 56.6 µM (active). Same read-out and setting: in the case of `CSC(=O)c1c(C(F)F)nc(C(F)(F)F)c(C(=O)SC)c1CC(C)C` it was 0.955 µM (active); in that of `CC(C)NC(=O)N1CC(=O)N(c2cc(Cl)cc(Cl)c2)C1=O`, 100 µM (active). For the compound `CC1(C)C(C=C(Cl)Cl)C1C(=O)OC(C#N)c1cccc(Oc2ccccc2)c1` (stereo not given), the concentration at half-maximal activity (AC50) is 27.3 µM (active). The same measure, in the same setting: next, `COP(=S)(OC)Oc1ccc([N+](=O)[O-])c(C)c1`: 65.9 µM (active).

System in a further test: not listed separately
Nature of the test: ACEA_AR_agonist_AUC_viability: ACEA Biosciences xCELLigence Real-Time Cell Analysis on Androgen Receptor Agonism for Viability (AID 2283775).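 On AC50: viability read 80 hours after compound addition.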 The method, boiled down: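 Real-time impedance tracking of 22Rv1 growth, readings every 5 min for 5 h then hourly; area-under-curve viability endpoint at 80 hours, relative to DMSO. Compounds at eight concentrations, 1:4 steps, top 100 uM, n = 2.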
`Cc1c(COC(=O)[C@@H]2[C@H](/C=C(\Cl)C(F)(F)F)C2(C)C)cccc1-c1ccccc1`: the AC50 was 69.3 µM (active). In the case of `Clc1nc(Cl)nc(Nc2ccccc2Cl)n1`, the outcome was inactive. On the same count and under the same terms, next, `COc1cc(Cl)c(OC)cc1Cl`: “inactive”. Regarding `CN=C=S`, the compound was called inactive.

Regarding `Cc1ccc(N=CN(C)C=Nc2ccc(C)cc2C)c(C)c1`, the AC50 was 14.5 µM (active). For the compound `O=c1n(Cl)c(=O)n(Cl)c(=O)n1Cl`, the call was inactive. On the same count and under the same terms, in the case of `CCN(CC)C(=O)C(C)Oc1cccc2ccccc12` (stereo not given) it was “inactive”.

For `CCN(CC)c1nc(C)cc(OP(=S)(OC)OC)n1`, the half-maximal activity concentration (AC50) was 87.1 µM (active). The same measure, in the same setting: in the case of `C=CCOC(=O)C(C)(C)OC(=O)c1cc(-n2c(=O)cc(C(F)(F)F)n(C)c2=O)ccc1Cl` it was 50.5 µM (active). Take `O=P(O)(O)CCCl`: the compound was called inactive. Same read-out and setting: next, `N#Cc1c(Cl)cccc1Cl`: “inactive”; `CC1(C)CCC(=Cc2ccc(Cl)cc2)C1(O)Cn1cncn1` (stereo not given): “inactive”. For `COC(=O)NC(=S)Nc1ccccc1NC(=S)NC(=O)OC`, the concentration at half-maximal activity (AC50) was 18.3 µM (active). The same measure, in the same setting: next, `CC(C)NC(=O)N1CC(=O)N(c2cc(Cl)cc(Cl)c2)C1=O`: 11.2 µM (active).

As to `CN/C(=N\[N+](=O)[O-])NCc1cnc(Cl)s1`, the compound was classed as inactive. With `C=C(C)CN(CC)c1c([N+](=O)[O-])cc(C(F)(F)F)cc1[N+](=O)[O-]`, the concentration at half-maximal activity (AC50) was 73 µM (active).

On to `Nc1c(Cl)c(Cl)nc(C(=O)O)c1Cl`, for which the compound was classed as inactive.

Consider `CCC(C)n1c(=O)[nH]c(C)c(Br)c1=O` (stereo not given), for which the compound was classed as inactive. The same measure, in the same setting: next, `CNC(=O)N(C)c1nnc(C(C)(C)C)s1`: “inactive”.

Take `CCCC(=NOCC)C1=C(O)CC(CC(C)SCC)CC1=O` (stereo not given): the AC50 is 79.5 µM (active). `Cc1nc(N(C)C)nc(OC(=O)N(C)C)c1C`: the call was inactive. Regarding `CC1(C)C(C=C(Cl)Cl)C1C(=O)OC(C#N)c1cccc(Oc2ccccc2)c1` (stereo not given), the AC50 was 73.1 µM (active). In the case of `Nc1cnn(-c2ccccc2)c(=O)c1Cl`, the compound was classed as inactive.

Regarding `CCOC(=O)C(C)OC(=O)c1cc(Oc2ccc(C(F)(F)F)cc2Cl)ccc1[N+](=O)[O-]` (stereo not given), the AC50 is 74 µM (active). Turning to `CC(C)N1C(=O)c2ccccc2NS1(=O)=O`, the compound was classed as inactive. Turning to `OC(c1ccc(Cl)cc1)(c1ccc(Cl)cc1)C(Cl)(Cl)Cl`, the AC50 is 14.5 µM (active). Take `CCSC(=O)N1CCCCCC1`: the compound was classed as inactive. Turning to `COP(=S)(OC)Oc1ccc([N+](=O)[O-])c(C)c1`, the half-maximal activity concentration (AC50) was 87.3 µM (active). Consider `CC(C)Oc1cccc(NC(=O)c2ccccc2C(F)(F)F)c1`, for which the compound was called inactive. Still for that read-out and setting: in the case of `COCC(C)N(C(=O)CCl)c1c(C)csc1C` (stereo not given) it was “inactive”; in that of `COP(=O)(OC)O/C(C)=C/C(=O)N(C)C`, “inactive”.

With `CC1(C)C(C(=O)OC(C#N)c2cccc(Oc3ccccc3)c2)C1(C)C` (stereo not given), the AC50 is 50 µM (active). `CC(C)=CC1C(C(=O)OCc2coc(Cc3ccccc3)c2)C1(C)C` (stereo not given): the AC50 is 46 µM (active). In the case of `CCOc1nc(F)cc2nc(S(=O)(=O)Nc3c(Cl)cccc3Cl)nn12`, the compound was called inactive. The same measure, in the same setting: in the case of `COCC(=O)N(c1c(C)cccc1C)C(C)C(=O)OC` (stereo not given) it was “inactive”.

What is called AC50 is the concentration at which the activity in the assay is half-maximal.
